Experimental data taken from PubChem BioAssay (NCI).
Compounds without any hit were thinned out: in the full panel of roughly 79,000, 15% have a hit. Calls of active or inactive are those of the source. Cut-off read from the data, not from the text of the source: active = growth inhibition above about 70%; inactive = the rest.

Columns and labels:
[1] = NCI Yeast Anticancer Drug Screen. Data for the rad50 strain (AID 155);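 note: 0% = growth of vehicle-only cultures of the same strain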; settings: S. cerevisiae rad50 strain growth inhibition, active compounds read high
How it was run: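 Relative growth inhibition (compound vs vehicle) was measured in yeast with a defined repair-gene alteration.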

[2] = NCI Yeast Anticancer Drug Screen. Data for the mec2-1 strain (AID 157); settings: S. cerevisiae mec2-1 strain, active compounds read high
How it was run: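 Compounds were applied to mec2-1 yeast cells. Their growth was then compared with that of vehicle-treated cultures to give growth inhibition.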

[3] = NCI Yeast Anticancer Drug Screen. Data for the sgs1 mgt1 strain (AID 161);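 note: 0% = growth of cultures given vehicle only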; settings: S. cerevisiae sgs1 mgt1 strain, active compounds read high
How it was run: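 Compounds are added to genetically altered yeast, and growth is compared with cultures given vehicle alone to give percent inhibition.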

[4] = NCI Yeast Anticancer Drug Screen. Data for the cln2 rad14 strain (AID 165);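 note: 0% = growth equal to vehicle treated cultures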; settings: S. cerevisiae cln2 rad14 strain, active compounds read high
How it was run: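 Strain: cln2 rad14 yeast, altered in cell cycle control and DNA damage repair. Read-out: growth inhibition vs vehicle.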

[5] = NCI Yeast Anticancer Drug Screen. Data for the bub3 strain (AID 167); settings: S. cerevisiae bub3 mutant strain, active compounds read high
How it was run: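 Screening used yeast with an engineered genetic alteration affecting cell cycle control. Compound-exposed cultures were compared with vehicle cultures, and reduced growth was taken as inhibition.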

[6] = NCI Yeast Anticancer Drug Screen. Data for the mlh1 rad18 strain (AID 175); settings: S. cerevisiae mlh1 rad18 strain growth inhibition, active compounds read high
How it was run: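 A repair-deficient yeast strain is exposed to test compound, and growth is scored relative to vehicle-treated controls.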

[7] = at 5.0 µM (retest, dose inferred, filed as 0.5)
[8] = at 50.0 µM (retest, dose inferred, filed as 5.0)

Measured: growth inhibition

C#CC(O)c1ccc(Cl)cc1Cl (configuration not stated)
inactive: [1]; [7] 9% | [2]; [7] -2% | [3]; [7] 0% | [4]; [7] -1% | [5]; [7] 5% | [6]; [7] 6%
active: [1]; [8] 96% | [1]; at 50.0 µM 99% | [2]; [8] 95% | [2]; at 50.0 µM 99.5% | [3]; [8] 92% | [3]; at 50.0 µM 95.3% | [4]; [8] 94% | [4]; at 50.0 µM 99.2% | [5]; [8] 96% | [5]; at 50.0 µM 99% | [6]; [8] 98% | [6]; at 50.0 µM 99.1%

C=CC(c1ccccc1)[C@@]1(OC(C)=O)C(=O)C(=O)OC1C1COC(C)(C)O1 (some centres not stated)
inactive: [1]; [7] 62% | [3]; [7] 65% | [4]; [7] 30%
active: [1]; [8] 98% | [1]; at 50.0 µM 86.3% | [2]; [7] 75% | [2]; [8] 98% | [2]; at 50.0 µM 77.7% | [3]; [8] 100% | [3]; at 50.0 µM 88.3% | [4]; [8] 94% | [4]; at 50.0 µM 86.9% | [5]; [7] 84% | [5]; [8] 100% | [5]; at 50.0 µM 85.1% | [6]; [7] 81% | [6]; [8] 98% | [6]; at 50.0 µM 90.4%

OCC(O)C(O)C(O)C(/C=N/Nc1ccccc1)=N\Nc1ccccc1 (configuration not stated)
active: [3]; at 50.0 µM 70.7%
inactive: [1]; [7] 4% | [1]; [8] -3% | [1]; at 50.0 µM 51.4% | [2]; [7] -1% | [2]; [8] -1% | [2]; at 50.0 µM 4.95% | [3]; [7] 20% | [3]; [8] 16% | [4]; [7] -41% | [4]; [8] 4% | [4]; at 50.0 µM -0.65% | [5]; [7] 1% | [5]; [8] -89% | [5]; at 50.0 µM 4.3% | [6]; [7] 16% | [6]; [8] 4% | [6]; at 50.0 µM 30.4%

Cc1cnc2c(c1C)C(=O)c1ccccc1C2=O
active: [1]; [8] 92% | [2]; [8] 88% | [3]; [8] 81% | [3]; at 50.0 µM 87% | [4]; [8] 75% | [4]; at 50.0 µM 83.1% | [5]; [8] 91% | [5]; at 50.0 µM 84.1% | [6]; [8] 92% | [6]; at 50.0 µM 89.3%
inactive: [1]; [7] 27% | [1]; at 50.0 µM 64.4% | [2]; [7] 26% | [2]; at 50.0 µM 50.2% | [3]; [7] 27% | [4]; [7] 27% | [5]; [7] 32% | [6]; [7] 26%

O=[N+]([O-])c1c(O)cccc1O
inactive: [1]; [7] 45% | [2]; [7] 17% | [3]; [7] 29% | [4]; [7] 24% | [5]; [7] 14% | [6]; [7] 36%
active: [1]; [8] 98% | [1]; at 50.0 µM 99% | [2]; [8] 99% | [2]; at 50.0 µM 99.2% | [3]; [8] 99% | [3]; at 50.0 µM 99.2% | [4]; [8] 99% | [4]; at 50.0 µM 98% | [5]; [8] 99% | [5]; at 50.0 µM 98.9% | [6]; [8] 99% | [6]; at 50.0 µM 98.5%

C[n+]1c2ccc(Cl)cc2nc2cc(-c3ccccc3)ccc21
inactive: [1]; [7] 15% | [2]; [7] 23% | [3]; [7] 32% | [4]; [7] 7% | [5]; [7] 54% | [6]; [7] 39%
active: [1]; [8] 98% | [1]; at 50.0 µM 98.6% | [2]; [8] 99% | [2]; at 50.0 µM 99% | [3]; [8] 99% | [3]; at 50.0 µM 98.9% | [4]; [8] 98% | [4]; at 50.0 µM 98.2% | [5]; [8] 98% | [5]; at 50.0 µM 98.9% | [6]; [8] 98% | [6]; at 50.0 µM 98.6%

Clc1ccc2nc3c(c(N4CCCCC4)c2c1)CCCC3
inactive: [1]; [7] 7% | [2]; [7] 4% | [3]; [7] 13% | [4]; [7] 2% | [5]; [7] 0% | [6]; [7] 11%
active: [1]; [8] 99% | [1]; at 50.0 µM 98.8% | [2]; [8] 99% | [2]; at 50.0 µM 99.2% | [3]; [8] 99% | [3]; at 50.0 µM 99.4% | [4]; [8] 99% | [4]; at 50.0 µM 99.2% | [5]; [8] 99% | [5]; at 50.0 µM 97% | [6]; [8] 98% | [6]; at 50.0 µM 99.2%

O=C(/C(=C\I)c1ccccc1)c1ccccc1
inactive: [1]; [7] 6% | [1]; [8] 6% | [2]; [7] -15% | [2]; [8] -15% | [3]; [7] -8% | [3]; [8] -8% | [4]; [7] -6% | [4]; [8] -6% | [5]; [7] -24% | [5]; [8] -24% | [6]; [7] -13% | [6]; [8] -13%
active: [1]; at 50.0 µM 88.5% | [2]; at 50.0 µM 92.5% | [3]; at 50.0 µM 86.4% | [4]; at 50.0 µM 89.9% | [5]; at 50.0 µM 90.2% | [6]; at 50.0 µM 86.7%

COc1ccc2c(c1OC)OCC2C (configuration not stated)
active: [1]; at 50.0 µM 86.5% | [2]; at 50.0 µM 71% | [5]; [8] 71% | [5]; at 50.0 µM 87.1%
inactive: [1]; [7] 3% | [1]; [8] 68% | [2]; [7] 0% | [2]; [8] 38% | [3]; [7] 1% | [3]; [8] 56% | [3]; at 50.0 µM 37.6% | [4]; [7] -4% | [4]; [8] 57% | [4]; at 50.0 µM 57.4% | [5]; [7] 2% | [6]; [7] -4% | [6]; [8] 67% | [6]; at 50.0 µM 43.2%
